# Assays:
# Test in all cases: DAPPL (digital affinity profiling via proximity ligation, sequencing); 10 mM Tris-HCl pH 7.5, 50 mM NaCl, 1 mM DTT, 4% glycerol, room temperature, 30 min; GST-TFs on glutathione beads, 16-mer random dsDNA library, 0.1% formaldehyde crosslink after washing; high values mean tight binding
# FLI1 = biological target: T1, FLI1 (Homo sapiens, UniProt Q01543 1-452); conditions: protein: recombinant; tags: N-terminal GST; dsDNA, one strand shown
# T1 sequence: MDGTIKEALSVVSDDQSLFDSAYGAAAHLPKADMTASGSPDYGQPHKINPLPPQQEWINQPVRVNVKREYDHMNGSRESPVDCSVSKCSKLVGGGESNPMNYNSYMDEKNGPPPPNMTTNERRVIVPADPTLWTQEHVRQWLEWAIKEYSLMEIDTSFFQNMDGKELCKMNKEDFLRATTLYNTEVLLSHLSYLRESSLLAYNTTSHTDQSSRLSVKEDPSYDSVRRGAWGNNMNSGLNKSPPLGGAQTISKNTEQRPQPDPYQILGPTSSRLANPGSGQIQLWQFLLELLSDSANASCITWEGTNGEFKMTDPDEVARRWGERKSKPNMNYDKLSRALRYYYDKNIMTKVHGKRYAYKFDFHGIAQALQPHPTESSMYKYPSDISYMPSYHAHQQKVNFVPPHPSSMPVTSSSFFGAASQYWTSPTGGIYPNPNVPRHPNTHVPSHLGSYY
# How it was run: (§1)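 Yeast served to express human transcription factors as GST fusions, which were then captured on glutathione beads and labelled with DNA barcodes. Pooled with a tag-only sample, they were incubated with 200 nmole of a 16-mer random double-stranded DNA library for 30 min at room temperature in Tris/NaCl/DTT/glycerol buffer, washed, crosslinked with 0.1% formaldehyde, ligated by proximity, amplified by PCR and sequenced. Dividing each hexamer's read frequency for a factor by its frequency for the tag-only sample gives the binding signal.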
# ELK1 = biological target: T2, ELK1 (Homo sapiens, UniProt P19419 1-428); conditions: protein: recombinant; tags: N-terminal GST; dsDNA, one strand shown
# T2 sequence: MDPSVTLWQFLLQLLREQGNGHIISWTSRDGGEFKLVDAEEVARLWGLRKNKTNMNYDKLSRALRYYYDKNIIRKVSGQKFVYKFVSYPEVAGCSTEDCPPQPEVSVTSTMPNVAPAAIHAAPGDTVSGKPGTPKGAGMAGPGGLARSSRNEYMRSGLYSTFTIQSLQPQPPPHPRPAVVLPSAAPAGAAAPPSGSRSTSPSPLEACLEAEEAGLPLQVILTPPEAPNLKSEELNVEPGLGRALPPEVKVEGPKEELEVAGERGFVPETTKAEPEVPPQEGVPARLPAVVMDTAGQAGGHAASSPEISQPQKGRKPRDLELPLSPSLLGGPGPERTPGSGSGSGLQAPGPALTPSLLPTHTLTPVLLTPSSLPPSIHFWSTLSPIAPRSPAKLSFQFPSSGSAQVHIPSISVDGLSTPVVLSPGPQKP
# How it was run: as §1
# GABPA = biological target: T3, GABPA (Homo sapiens, UniProt Q06546 1-454); conditions: protein: recombinant; tags: N-terminal GST; dsDNA, one strand shown
# T3 sequence: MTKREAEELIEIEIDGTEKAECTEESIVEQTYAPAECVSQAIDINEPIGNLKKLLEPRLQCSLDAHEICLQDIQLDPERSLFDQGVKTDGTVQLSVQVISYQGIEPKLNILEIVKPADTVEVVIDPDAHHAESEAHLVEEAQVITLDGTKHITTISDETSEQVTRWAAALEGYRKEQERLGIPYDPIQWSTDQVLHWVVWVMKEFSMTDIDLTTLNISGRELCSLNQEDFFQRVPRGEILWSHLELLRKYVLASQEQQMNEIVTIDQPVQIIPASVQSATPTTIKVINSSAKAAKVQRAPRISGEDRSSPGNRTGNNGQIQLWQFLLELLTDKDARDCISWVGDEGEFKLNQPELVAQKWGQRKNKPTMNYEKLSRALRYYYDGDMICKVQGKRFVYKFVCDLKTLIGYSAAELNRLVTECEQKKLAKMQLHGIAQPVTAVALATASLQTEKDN
# How it was run: as §1
# ERG = biological target: T4, ERG (Homo sapiens, UniProt P11308 1-479); conditions: protein: recombinant; tags: N-terminal GST; dsDNA, one strand shown
# T4 sequence: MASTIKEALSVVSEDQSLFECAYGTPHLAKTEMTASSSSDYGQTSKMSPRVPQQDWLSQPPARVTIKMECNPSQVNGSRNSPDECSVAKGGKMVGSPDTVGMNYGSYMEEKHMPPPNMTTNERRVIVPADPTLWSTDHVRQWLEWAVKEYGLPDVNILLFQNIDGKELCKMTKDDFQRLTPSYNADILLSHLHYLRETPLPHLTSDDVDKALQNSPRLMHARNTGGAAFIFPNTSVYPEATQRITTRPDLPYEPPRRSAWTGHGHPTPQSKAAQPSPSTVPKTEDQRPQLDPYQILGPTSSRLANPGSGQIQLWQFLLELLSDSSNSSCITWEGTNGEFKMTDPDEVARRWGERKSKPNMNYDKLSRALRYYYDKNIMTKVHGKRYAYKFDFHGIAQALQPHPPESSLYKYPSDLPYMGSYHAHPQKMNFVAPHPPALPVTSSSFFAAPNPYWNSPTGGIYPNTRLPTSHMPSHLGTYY
# How it was run: as §1
# ELF1 = ELF1 (Homo sapiens, UniProt P32519 1-619); conditions: protein: recombinant; tags: N-terminal GST; dsDNA, one strand shown
# Sequence of ELF1 (P32519 whole entry): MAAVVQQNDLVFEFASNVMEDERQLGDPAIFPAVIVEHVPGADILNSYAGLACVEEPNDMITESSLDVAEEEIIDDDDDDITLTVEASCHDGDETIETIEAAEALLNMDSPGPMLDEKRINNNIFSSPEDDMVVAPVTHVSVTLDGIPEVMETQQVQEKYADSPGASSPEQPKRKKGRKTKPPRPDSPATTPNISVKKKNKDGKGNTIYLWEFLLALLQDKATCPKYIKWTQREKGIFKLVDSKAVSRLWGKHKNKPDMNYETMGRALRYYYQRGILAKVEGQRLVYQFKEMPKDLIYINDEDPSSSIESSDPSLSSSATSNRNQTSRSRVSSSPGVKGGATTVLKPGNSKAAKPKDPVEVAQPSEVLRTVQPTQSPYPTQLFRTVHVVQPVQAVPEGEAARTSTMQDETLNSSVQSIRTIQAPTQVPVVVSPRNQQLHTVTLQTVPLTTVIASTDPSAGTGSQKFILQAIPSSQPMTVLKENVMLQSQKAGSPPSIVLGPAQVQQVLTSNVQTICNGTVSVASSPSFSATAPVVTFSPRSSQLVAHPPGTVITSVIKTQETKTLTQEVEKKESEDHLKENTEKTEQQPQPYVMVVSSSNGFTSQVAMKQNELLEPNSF
# How it was run: as §1
# EHF = biological target: T5, EHF (Homo sapiens, UniProt Q9NZC4 1-300); conditions: protein: recombinant; tags: N-terminal GST; dsDNA, one strand shown
# T5 sequence: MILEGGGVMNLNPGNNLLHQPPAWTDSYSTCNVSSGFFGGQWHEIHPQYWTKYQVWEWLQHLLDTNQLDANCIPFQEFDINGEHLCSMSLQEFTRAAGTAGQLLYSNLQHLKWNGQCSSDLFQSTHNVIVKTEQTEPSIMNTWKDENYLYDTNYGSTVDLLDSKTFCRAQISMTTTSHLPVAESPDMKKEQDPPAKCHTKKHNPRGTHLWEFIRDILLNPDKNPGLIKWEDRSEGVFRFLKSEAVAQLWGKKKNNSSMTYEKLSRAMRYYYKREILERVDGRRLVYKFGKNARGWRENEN
# How it was run: as §1
# SPI1 = SPI1 (Homo sapiens, UniProt P17947 1-270); conditions: protein: recombinant; tags: N-terminal GST; dsDNA, one strand shown
# How it was run: as §1
# SPIB = SPIB (Homo sapiens, UniProt Q01892 1-262); conditions: protein: recombinant; tags: N-terminal GST; dsDNA, one strand shown
# Sequence of SPIB (Q01892 whole entry): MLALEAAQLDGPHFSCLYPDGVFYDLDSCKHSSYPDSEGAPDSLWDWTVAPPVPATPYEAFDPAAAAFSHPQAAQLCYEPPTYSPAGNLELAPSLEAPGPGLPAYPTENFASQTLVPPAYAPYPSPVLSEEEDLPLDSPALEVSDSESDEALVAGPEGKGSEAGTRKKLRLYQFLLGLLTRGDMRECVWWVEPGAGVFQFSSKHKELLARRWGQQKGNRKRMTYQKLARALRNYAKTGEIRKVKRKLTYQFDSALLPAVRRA
# How it was run: as §1
# ELK3 = biological target: T6, ELK3 (Homo sapiens, UniProt P41970 1-407); conditions: protein: recombinant; tags: N-terminal GST; dsDNA, one strand shown
# T6 sequence: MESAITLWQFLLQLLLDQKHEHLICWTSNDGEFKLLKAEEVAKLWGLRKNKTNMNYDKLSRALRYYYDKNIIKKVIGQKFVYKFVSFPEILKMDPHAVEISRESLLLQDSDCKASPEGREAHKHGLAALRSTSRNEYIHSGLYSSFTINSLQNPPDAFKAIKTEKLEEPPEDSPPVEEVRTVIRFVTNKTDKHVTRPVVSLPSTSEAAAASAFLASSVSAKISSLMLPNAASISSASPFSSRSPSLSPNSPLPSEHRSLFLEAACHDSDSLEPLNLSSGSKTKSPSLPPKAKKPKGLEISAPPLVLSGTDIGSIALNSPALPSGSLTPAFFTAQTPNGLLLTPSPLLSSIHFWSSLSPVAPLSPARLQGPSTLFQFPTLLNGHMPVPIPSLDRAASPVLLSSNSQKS
# How it was run: as §1
# FEV = biological target: T7, FEV (Homo sapiens, UniProt Q99581 1-238); conditions: protein: recombinant; tags: N-terminal GST; dsDNA, one strand shown
# T7 sequence: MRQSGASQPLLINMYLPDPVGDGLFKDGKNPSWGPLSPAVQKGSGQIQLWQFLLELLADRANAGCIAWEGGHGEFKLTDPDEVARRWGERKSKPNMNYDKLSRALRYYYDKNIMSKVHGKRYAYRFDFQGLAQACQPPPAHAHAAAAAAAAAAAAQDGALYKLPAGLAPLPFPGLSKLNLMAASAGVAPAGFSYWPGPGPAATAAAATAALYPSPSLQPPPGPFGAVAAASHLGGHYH
# How it was run: as §1
# ETV5 = ETV5 (Homo sapiens, UniProt P41161 1-510); conditions: protein: recombinant; tags: N-terminal GST; dsDNA, one strand shown
# Sequence of ETV5 (P41161 whole entry): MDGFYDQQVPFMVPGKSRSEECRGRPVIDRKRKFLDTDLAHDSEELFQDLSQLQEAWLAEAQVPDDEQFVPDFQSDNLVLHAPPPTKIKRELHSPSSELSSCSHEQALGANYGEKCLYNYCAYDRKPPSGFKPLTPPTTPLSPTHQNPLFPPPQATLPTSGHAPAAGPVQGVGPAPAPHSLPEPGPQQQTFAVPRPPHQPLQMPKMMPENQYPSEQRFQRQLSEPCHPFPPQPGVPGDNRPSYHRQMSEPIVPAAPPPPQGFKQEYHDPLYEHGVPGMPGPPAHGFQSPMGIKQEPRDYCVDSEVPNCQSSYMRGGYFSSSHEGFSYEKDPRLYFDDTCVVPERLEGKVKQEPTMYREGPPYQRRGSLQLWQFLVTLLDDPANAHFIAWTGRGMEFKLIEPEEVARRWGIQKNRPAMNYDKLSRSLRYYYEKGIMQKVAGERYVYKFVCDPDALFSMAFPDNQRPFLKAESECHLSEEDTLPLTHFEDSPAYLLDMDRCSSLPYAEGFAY
# How it was run: as §1
# HSF1 = HSF1 (Homo sapiens, UniProt Q00613 1-529); conditions: protein: recombinant; tags: N-terminal GST; chain copies: 3; dsDNA, one strand shown
# Sequence of HSF1 (Q00613 whole entry): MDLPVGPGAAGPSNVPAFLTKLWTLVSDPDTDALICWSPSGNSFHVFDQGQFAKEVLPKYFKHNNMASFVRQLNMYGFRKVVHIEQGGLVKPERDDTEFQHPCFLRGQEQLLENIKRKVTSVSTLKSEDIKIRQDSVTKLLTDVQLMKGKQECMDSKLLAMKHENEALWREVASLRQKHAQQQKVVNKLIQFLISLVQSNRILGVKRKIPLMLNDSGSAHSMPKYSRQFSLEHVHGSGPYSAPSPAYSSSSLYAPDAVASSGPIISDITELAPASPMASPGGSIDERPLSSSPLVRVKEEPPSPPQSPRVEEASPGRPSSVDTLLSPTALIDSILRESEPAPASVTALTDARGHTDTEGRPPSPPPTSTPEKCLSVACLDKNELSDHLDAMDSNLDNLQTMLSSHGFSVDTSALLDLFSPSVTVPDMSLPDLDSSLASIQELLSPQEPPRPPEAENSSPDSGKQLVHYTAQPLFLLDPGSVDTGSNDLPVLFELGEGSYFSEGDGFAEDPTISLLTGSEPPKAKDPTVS
# How it was run: as §1
# SPIC = biological target: T8, SPIC (Homo sapiens, UniProt Q8N5J4 1-248); conditions: protein: recombinant; tags: N-terminal GST; dsDNA, one strand shown
# T8 sequence: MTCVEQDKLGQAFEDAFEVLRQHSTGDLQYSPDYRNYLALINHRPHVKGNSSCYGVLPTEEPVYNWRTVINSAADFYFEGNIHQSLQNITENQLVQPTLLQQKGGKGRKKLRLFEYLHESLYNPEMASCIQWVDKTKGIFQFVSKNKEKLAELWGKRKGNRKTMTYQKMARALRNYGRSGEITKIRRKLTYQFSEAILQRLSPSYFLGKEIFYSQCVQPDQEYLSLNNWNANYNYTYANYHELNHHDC
# How it was run: as §1
# ELF4 = ELF4 (Homo sapiens, UniProt Q99607 1-663); conditions: protein: recombinant; tags: N-terminal GST; dsDNA, one strand shown
# Sequence of ELF4 (Q99607 whole entry): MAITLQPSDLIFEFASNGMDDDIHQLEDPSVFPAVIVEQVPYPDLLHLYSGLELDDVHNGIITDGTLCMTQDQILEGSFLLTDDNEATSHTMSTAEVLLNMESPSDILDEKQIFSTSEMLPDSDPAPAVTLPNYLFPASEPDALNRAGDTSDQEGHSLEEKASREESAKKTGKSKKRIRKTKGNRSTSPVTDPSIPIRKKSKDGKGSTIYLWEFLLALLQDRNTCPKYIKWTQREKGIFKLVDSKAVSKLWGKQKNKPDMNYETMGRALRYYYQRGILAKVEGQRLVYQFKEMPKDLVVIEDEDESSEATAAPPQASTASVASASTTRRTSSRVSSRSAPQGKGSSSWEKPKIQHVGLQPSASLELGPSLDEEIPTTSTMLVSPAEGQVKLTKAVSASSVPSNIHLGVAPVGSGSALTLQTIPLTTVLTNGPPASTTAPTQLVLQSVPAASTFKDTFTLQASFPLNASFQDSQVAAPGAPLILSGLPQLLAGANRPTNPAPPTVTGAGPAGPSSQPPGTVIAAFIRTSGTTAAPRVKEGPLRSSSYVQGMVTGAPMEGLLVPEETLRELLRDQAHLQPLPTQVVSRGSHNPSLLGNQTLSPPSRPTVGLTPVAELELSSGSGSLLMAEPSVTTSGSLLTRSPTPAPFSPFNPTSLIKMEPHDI
# How it was run: as §1
# ELK4 = biological target: T9, ELK4 (Homo sapiens, UniProt P28324-2 1-405); conditions: protein: recombinant; tags: N-terminal GST; dsDNA, one strand shown
# T9 sequence: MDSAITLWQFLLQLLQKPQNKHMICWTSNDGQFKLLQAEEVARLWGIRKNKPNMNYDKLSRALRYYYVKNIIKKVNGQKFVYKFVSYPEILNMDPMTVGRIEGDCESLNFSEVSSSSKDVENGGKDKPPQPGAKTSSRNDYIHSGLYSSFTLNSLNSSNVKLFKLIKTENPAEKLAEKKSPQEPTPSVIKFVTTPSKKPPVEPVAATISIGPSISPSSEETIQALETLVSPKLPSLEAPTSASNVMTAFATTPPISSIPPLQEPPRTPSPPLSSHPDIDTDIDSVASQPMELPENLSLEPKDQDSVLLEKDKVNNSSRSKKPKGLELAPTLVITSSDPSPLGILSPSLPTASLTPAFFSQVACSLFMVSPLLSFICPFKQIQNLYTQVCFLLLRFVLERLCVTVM
# How it was run: as §1
# ETV2 = biological target: T10, ETV2 (Homo sapiens, UniProt O00321 1-342); conditions: protein: recombinant; tags: N-terminal GST; dsDNA, one strand shown
# T10 sequence: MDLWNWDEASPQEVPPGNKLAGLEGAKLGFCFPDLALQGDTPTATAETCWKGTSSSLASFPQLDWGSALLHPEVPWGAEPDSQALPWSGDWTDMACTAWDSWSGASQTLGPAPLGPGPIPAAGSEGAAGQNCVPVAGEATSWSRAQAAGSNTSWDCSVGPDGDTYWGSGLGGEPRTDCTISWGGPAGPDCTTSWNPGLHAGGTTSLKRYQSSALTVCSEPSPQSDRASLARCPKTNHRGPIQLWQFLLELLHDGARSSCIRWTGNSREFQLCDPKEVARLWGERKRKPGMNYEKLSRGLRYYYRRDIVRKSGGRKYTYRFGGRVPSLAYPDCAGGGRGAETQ
# How it was run: as §1
# ELF3 = biological target: T11, ELF3 (Homo sapiens, UniProt P78545 1-371); conditions: protein: recombinant; tags: N-terminal GST; dsDNA, one strand shown
# T11 sequence: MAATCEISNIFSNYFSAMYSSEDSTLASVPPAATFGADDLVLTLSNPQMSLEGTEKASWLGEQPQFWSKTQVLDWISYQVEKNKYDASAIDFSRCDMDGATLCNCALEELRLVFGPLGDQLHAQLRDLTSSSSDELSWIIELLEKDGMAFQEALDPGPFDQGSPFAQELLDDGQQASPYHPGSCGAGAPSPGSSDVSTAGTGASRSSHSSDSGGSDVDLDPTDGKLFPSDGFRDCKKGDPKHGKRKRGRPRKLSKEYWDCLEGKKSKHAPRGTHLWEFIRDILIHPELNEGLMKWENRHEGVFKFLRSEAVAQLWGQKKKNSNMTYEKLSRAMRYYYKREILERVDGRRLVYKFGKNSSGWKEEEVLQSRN
# How it was run: as §1
# CRX = CRX (Homo sapiens, UniProt O43186 1-299); conditions: protein: recombinant; tags: N-terminal GST; dsDNA, one strand shown
# Sequence of CRX (O43186 whole entry): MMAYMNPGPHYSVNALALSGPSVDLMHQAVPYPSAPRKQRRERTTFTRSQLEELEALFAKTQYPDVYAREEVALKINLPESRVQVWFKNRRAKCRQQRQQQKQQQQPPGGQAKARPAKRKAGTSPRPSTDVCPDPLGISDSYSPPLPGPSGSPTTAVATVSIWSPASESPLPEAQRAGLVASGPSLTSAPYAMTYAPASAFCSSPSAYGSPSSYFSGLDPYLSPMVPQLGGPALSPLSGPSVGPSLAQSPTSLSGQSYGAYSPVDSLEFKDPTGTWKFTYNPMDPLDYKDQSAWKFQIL
# How it was run: as §1
# ETV1 = ETV1 (Homo sapiens, UniProt P50549 1-477); conditions: protein: recombinant; tags: N-terminal GST; dsDNA, one strand shown
# Sequence of ETV1 (P50549 whole entry): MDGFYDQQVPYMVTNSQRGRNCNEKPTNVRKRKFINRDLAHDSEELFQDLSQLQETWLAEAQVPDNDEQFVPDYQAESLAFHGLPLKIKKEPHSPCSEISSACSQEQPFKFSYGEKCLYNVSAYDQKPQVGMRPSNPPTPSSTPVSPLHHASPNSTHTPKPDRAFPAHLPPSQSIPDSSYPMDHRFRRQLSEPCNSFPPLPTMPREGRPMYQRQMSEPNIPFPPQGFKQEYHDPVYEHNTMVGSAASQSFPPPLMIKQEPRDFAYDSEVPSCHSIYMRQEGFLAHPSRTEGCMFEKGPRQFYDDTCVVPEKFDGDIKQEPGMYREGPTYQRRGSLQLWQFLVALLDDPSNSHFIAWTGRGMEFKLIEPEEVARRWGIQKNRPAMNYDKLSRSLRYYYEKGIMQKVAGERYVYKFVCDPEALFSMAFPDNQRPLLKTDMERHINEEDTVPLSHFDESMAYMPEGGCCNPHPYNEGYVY
# How it was run: as §1
sequence,measurement,setting,value
AAATCC,binding signal,FLI1,"1.54 fold enrichment (6-mer frequency, TF over GST control)"
same,binding signal,ELK1,"1.66 fold enrichment (6-mer frequency, TF over GST control)"
same,binding signal,GABPA,"1.5 fold enrichment (6-mer frequency, TF over GST control)"
same,binding signal,ERG,"1.81 fold enrichment (6-mer frequency, TF over GST control)"
same,binding signal,ELF1,"1.59 fold enrichment (6-mer frequency, TF over GST control)"
same,binding signal,EHF,"1.58 fold enrichment (6-mer frequency, TF over GST control)"
same,binding signal,SPI1,"1.5 fold enrichment (6-mer frequency, TF over GST control)"
same,binding signal,SPIB,"1.65 fold enrichment (6-mer frequency, TF over GST control)"
same,binding signal,ELK3,"1.53 fold enrichment (6-mer frequency, TF over GST control)"
same,binding signal,FEV,"2.56 fold enrichment (6-mer frequency, TF over GST control)"
same,binding signal,ETV5,"1.64 fold enrichment (6-mer frequency, TF over GST control)"
same,binding signal,HSF1,"1.9 fold enrichment (6-mer frequency, TF over GST control)"
same,binding signal,SPIC,"1.5 fold enrichment (6-mer frequency, TF over GST control)"
same,binding signal,ELF4,"1.51 fold enrichment (6-mer frequency, TF over GST control)"
same,binding signal,ELK4,"1.47 fold enrichment (6-mer frequency, TF over GST control)"
same,binding signal,ETV2,"1.45 fold enrichment (6-mer frequency, TF over GST control)"
same,binding signal,ELF3,"1.34 fold enrichment (6-mer frequency, TF over GST control)"
same,binding signal,CRX,"2.53 fold enrichment (6-mer frequency, TF over GST control)"
same,binding signal,ETV1,"1.58 fold enrichment (6-mer frequency, TF over GST control)"
